The test system of assay [1] is PRMT1 (protein arginine N-methyltransferase 1). In words: small molecules binding arginine methyltransferase PRMT1 – biochemical, small-molecule microarray, 635 nm fluorescence, primary screen (AID 1088).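 Note: binding of Prmt1 protein to compounds spotted on small-molecule microarray slides.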 Particulars: higher = more signal.
Assay [2] in a line: growth effects on S. cerevisiae YJM789 – YJM789 clinical isolate, OD600, 24 h, basal, primary screen (AID 1089).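 Note: growth of clinical yeast isolate S. cerevisiae YJM 789 seeded 1000 cells per well; test concentration not given here.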 Particulars: higher = more signal, called active from +8 up or from −8 down.
The nature of assay [3]: S. pombe growth modifiers, basal conditions – strain 972, OD600, 24 h, no modulator, primary screen (AID 1090).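 Note: basal condition with compound alone and no growth modifier present; test concentration not given here.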 Particulars: S. pombe 972 growth, higher = more signal, called active from +8 up or from −8 down.
Assay [4] can be described thus: budding yeast growth modifiers under rapamycin – strain BY4716, OD600, 96 h, primary screen (AID 1091). Note: test concentration not given here. Particulars: S. cerevisiae BY4716 + rapamycin, higher = more signal, called active from +8 up or from −8 down.
In assay [5] the target is Torsin-1A-interacting protein 2 (Homo sapiens) (UniProt Q8NFQ8). In words: small molecules binding lysate-expressed LULL1 – cell lysate, human LULL1 lysate, 635/667 nm fluorescence, primary screen (AID 1092).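 Note: probe is lysate of COS7 cells overexpressing human LULL1; score merges per-feature 667 nm fluorescence with signal-to-noise.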 Particulars: small-molecule microarray, hLULL1 lysate binding, 635 nm fluorescence; higher = more signal.
Chain of Torsin-1A-interacting protein 2 (Homo sapiens) (Q8NFQ8 whole entry, looked up): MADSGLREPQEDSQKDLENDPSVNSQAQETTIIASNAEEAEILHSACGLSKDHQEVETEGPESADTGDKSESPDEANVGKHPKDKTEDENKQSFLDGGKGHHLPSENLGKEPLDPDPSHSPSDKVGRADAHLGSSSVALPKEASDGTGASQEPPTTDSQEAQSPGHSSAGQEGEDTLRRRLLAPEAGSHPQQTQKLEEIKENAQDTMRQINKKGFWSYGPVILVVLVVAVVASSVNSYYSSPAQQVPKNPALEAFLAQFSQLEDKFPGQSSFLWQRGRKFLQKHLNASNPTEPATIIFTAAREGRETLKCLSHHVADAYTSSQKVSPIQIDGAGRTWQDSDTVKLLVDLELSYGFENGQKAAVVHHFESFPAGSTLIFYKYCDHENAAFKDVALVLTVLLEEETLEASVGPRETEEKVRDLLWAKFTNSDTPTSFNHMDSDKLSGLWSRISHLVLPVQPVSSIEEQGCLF
Assay [6] can be described thus: optical density change of DRC41 E. coli – strain DRC41, OD650, 24 h, E. coli filamentation project, primary screen (AID 1093).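 Note: MC1000 strain lacking acrAB efflux and sulA so SOS filamentation is blocked; test concentration not given here.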 Particulars: E. coli DRC41 growth, higher = more signal, called active from +8 up or from −8 down.
A short description of assay [7]: probe aLefty2 binding to arrayed compounds – biochemical, biotinylated probe, 635/667 nm fluorescence, primary screen (AID 1094).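 Note: score merges spot fluorescence near 667 nm with spot signal-to-noise ratio.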 Particulars: small-molecule microarray, higher = more signal.
Assay [8] deals with Noggin (protein binding on small-molecule microarray). In words: small molecules binding Noggin protein – biochemical, 635/667 nm fluorescence, primary screen (AID 1095).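 Note: score merges 667 nm feature fluorescence with signal to noise over triplicate slides.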 Particulars: 635 nm fluorescence, higher = more signal.
In assay [9] the target is Neurogenic locus notch homolog protein 3 (Homo sapiens) (UniProt Q9UM47). In words: small molecules binding NOTCH3 protein – biochemical, 635/667 nm fluorescence, primary screen (AID 1096). Particulars: small-molecule microarray, 635 nm fluorescence, higher = more signal.
Chain of Neurogenic locus notch homolog protein 3 (Homo sapiens) (Q9UM47 whole entry, looked up): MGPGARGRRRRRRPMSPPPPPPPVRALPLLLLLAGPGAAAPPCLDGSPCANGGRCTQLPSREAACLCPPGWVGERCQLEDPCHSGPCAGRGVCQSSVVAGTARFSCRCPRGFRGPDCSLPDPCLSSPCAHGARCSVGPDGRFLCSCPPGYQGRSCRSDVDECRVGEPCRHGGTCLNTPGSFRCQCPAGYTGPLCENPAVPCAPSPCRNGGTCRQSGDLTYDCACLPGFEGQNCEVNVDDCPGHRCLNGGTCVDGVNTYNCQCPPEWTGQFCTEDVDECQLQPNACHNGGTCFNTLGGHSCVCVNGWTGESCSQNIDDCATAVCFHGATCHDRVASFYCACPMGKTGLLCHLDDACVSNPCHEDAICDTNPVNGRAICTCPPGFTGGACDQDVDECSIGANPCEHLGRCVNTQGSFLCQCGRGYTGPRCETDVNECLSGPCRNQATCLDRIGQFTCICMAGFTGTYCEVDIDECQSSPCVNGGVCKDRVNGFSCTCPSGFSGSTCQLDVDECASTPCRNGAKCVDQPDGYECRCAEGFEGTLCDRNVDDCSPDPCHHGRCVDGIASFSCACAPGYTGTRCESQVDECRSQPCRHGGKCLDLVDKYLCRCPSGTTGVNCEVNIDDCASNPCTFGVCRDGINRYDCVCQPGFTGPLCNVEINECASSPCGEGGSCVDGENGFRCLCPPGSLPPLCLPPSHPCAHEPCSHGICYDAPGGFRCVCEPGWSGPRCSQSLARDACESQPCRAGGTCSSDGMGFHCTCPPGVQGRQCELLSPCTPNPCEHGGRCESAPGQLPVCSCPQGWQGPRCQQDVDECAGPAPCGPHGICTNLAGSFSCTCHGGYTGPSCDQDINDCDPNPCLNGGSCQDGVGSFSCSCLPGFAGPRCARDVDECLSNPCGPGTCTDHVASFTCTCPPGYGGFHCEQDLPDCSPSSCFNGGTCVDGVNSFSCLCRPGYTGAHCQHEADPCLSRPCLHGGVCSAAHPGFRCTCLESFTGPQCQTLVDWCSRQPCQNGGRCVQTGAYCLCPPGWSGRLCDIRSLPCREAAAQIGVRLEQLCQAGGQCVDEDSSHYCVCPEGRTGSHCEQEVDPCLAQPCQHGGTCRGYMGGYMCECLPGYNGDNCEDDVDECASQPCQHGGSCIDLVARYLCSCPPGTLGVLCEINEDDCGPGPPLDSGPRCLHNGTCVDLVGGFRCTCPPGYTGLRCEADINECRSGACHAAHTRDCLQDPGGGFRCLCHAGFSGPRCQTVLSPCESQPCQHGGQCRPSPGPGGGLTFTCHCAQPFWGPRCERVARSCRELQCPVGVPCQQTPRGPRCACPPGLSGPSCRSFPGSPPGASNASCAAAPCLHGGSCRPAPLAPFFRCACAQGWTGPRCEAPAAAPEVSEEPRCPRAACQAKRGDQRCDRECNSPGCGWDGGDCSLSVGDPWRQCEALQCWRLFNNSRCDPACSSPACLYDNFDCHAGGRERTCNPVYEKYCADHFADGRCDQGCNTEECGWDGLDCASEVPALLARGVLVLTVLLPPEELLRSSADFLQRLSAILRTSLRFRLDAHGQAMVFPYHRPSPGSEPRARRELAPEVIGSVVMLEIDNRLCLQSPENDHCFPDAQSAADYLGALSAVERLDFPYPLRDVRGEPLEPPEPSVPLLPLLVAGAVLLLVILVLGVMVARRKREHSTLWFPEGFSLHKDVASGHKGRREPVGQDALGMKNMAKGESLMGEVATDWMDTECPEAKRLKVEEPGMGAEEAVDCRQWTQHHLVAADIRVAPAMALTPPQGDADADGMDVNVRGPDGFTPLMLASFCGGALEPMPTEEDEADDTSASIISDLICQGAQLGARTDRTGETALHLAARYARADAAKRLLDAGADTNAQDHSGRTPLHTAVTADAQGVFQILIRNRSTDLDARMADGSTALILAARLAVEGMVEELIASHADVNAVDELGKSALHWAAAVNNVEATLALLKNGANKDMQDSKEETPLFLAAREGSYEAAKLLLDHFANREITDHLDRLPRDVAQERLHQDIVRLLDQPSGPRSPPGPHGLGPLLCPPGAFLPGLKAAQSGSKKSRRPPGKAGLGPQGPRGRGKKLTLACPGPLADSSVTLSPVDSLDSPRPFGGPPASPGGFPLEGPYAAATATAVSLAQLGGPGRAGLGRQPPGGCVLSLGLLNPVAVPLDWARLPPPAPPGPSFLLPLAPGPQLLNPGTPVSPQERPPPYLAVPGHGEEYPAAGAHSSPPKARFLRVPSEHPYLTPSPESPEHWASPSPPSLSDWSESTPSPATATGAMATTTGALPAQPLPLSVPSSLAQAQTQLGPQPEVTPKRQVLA
The nature of assay [10]: probe aEGFR binding to arrayed compounds – biochemical, biotinylated probe, 635/667 nm fluorescence, primary screen (AID 1097).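 Note: probe is a biotinylated anti-EGFR antibody binding compounds printed on slides; score combines fluorescence near 667 nm and signal to noise of each spot.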 Particulars: small-molecule microarray, higher = more signal.
In assay [11] the test system is Plasmodium falciparum Sir2 (PF13_0152, Sir2A). In words: Plasmodium falciparum Sir2A binding compounds – biochemical, small-molecule microarray, 635 nm fluorescence, primary screen (AID 1098).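 Note: score merges spot fluorescence intensity with its signal-to-noise ratio.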 Particulars: fluorescence 635 nm, higher = more signal.
Assay [12] in a line: probe aDKK1 binding to arrayed compounds – biochemical, biotinylated probe, 635/667 nm fluorescence, primary screen (AID 1099).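 Note: score merges 667nm spot fluorescence with signal to noise across triplicate slides; reference of the scale not given here.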 Particulars: small-molecule microarray, higher = more signal.
Assay [13] can be described thus: probe aCHRDL2 binding to arrayed compounds – biochemical, biotinylated probe, 635/667 nm fluorescence, primary screen (AID 1100). Particulars: small-molecule microarray, higher = more signal.
The nature of assay [14]: change in splice reporter luminescence, either direction, cell-based, HEK293, spliceosome inhibition project, primary screen (AID 1101).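 Note: HEK293 cells carrying a splicing-competent luciferase reporter gene; test concentration not given here.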 Particulars: HEK293 splicing luciferase reporter, 24 h, higher = more signal, called active from +8 up or from −8 down. In general terms: In a reporter assay the amount or activity of a reporter protein is the signal.
The target of assay [15] is Fibroblast growth factor 10 (Homo sapiens) (UniProt O15520). In words: compounds binding fibroblast growth factor 10 – biochemical, small-molecule microarray, 635 nm fluorescence, primary screen (AID 1102). Particulars: FGF10 binding, fluorescence 635 nm, higher = more signal.
Chain of Fibroblast growth factor 10 (Homo sapiens) (O15520 whole entry, looked up): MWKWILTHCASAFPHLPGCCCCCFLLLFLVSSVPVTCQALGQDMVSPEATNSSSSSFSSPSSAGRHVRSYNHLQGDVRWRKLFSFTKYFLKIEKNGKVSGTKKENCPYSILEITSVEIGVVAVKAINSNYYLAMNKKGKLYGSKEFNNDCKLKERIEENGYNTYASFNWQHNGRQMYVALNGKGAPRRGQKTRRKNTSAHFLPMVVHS
In assay [16] the test system is glycogen synthase kinase-3 (GSK3A per assay name; protocol says GSK3B). In words: compounds binding glycogen synthase kinase-3 – biochemical, small-molecule microarray, 635 nm fluorescence, GSK3A, primary screen (AID 1103). Note: the record names both GSK3A and GSK3B. Particulars: fluorescence 635 nm, higher = more signal.
Assay [17] has as its target Epidermal growth factor receptor (Homo sapiens) (UniProt P00533). In words: compounds binding epidermal growth factor receptor – biochemical, small-molecule microarray, 635 nm fluorescence, primary screen (AID 1104).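 Note: score merges 667 nm emission intensity with spot signal to noise over triplicate slides.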 Particulars: EGFR binding, higher = more signal.
The target of assay [18] is Follistatin-related protein 3 (Homo sapiens) (UniProt O95633). In words: compounds binding follistatin-related protein 3 – biochemical, small-molecule microarray, 635 nm fluorescence, primary screen (AID 1105).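 Note: score merges emission near 667 nm and signal to noise per printed spot across three slides.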 Particulars: FSTL3 binding, higher = more signal.
Chain of Follistatin-related protein 3 (Homo sapiens) (O95633 whole entry, looked up): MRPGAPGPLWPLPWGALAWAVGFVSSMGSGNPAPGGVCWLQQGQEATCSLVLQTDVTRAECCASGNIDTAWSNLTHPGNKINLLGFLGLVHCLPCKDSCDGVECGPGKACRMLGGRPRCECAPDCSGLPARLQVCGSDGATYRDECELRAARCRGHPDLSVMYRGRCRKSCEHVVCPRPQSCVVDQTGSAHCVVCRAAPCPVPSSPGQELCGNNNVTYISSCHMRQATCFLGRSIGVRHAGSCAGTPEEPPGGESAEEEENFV
Assay [19] has as its target Dickkopf-related protein 1 (Homo sapiens) (UniProt O94907). In words: small molecules binding DKK1 protein – biochemical, small-molecule microarray, 635 nm fluorescence scan, primary screen (AID 1106).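 Note: score merges emission near 667 nm with signal to noise over three replicate slides.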 Particulars: higher = more signal.
The test system of assay [20] is Inhibin beta A chain (activin A). In words: small molecules binding activin A – biochemical, small-molecule microarray, 635 nm fluorescence scan, primary screen (AID 1107).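 Note: mouse activin A protein probed at 4.33 µg/mL on printed slides; score merges bound-protein fluorescence near 667 nm with spot signal-to-noise.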 Particulars: INHBA, higher = more signal.

Calls of active or inactive are those of the source.

Chain of Epidermal growth factor receptor (Homo sapiens) (P00533 whole entry, looked up): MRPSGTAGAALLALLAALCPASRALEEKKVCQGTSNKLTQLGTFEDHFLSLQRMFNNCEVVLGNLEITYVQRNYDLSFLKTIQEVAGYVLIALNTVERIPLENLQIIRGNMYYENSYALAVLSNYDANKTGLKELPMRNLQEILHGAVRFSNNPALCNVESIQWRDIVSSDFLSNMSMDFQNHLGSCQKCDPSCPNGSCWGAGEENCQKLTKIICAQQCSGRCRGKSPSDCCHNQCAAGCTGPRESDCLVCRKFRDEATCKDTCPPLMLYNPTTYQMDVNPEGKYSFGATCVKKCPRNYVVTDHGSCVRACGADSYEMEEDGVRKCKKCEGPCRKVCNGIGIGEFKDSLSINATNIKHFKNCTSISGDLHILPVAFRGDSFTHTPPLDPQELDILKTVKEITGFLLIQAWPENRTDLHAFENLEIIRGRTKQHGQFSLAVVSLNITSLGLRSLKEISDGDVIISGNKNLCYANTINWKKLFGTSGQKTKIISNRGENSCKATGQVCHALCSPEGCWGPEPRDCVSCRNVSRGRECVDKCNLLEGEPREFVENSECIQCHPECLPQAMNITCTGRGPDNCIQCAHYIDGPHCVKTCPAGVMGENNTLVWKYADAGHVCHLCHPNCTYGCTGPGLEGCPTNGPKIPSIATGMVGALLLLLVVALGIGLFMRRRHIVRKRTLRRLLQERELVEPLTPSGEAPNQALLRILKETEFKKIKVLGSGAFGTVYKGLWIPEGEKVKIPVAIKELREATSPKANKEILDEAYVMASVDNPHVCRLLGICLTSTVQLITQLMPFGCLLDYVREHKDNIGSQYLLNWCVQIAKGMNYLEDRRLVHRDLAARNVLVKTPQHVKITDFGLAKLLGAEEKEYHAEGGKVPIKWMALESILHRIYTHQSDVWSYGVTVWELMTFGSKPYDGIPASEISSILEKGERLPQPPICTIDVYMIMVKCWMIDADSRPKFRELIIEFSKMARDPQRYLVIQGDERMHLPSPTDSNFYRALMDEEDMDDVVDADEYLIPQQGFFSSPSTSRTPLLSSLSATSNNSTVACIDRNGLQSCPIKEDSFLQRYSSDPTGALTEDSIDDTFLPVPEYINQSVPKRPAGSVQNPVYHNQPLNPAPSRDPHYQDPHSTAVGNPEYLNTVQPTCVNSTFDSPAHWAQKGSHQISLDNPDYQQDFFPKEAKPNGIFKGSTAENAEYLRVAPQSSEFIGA
Chain of Dickkopf-related protein 1 (Homo sapiens) (O94907 whole entry, looked up): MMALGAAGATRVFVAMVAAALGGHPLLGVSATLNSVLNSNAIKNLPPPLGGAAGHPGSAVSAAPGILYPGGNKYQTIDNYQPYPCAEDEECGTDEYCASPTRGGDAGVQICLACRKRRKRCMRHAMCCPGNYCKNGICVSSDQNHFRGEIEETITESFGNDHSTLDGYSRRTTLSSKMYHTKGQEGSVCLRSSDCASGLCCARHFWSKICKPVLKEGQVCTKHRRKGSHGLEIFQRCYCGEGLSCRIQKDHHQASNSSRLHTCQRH

For the compound `CCCCNC(=O)c1ccc(C#CC(C)(C)C)c(OC(C)=O)c1`, the composite z-score in assay [1] is 1.45; in [5], 0.503; in assay [7], -0.159; in [8] it was 0.0904; in assay [9] it was 1.1; in [10], -0.127. Further, the composite z-score in assay [11] is 0.311; in [12] it was -0.369; in assay [13] it was -0.675; in assay [15], 1.11; in assay [16] it was 1.04; in assay [17] it was 0.841. The composite z-score in assay [18] is 1.44; in [19] it was 0.689; in assay [20] it was 1.12. Further, the z-score was 0.0582 (inactive) in assay [2]; -5.49 (inactive) in [3]; -1 (inactive) in assay [4]; 1.05 (inactive) in assay [6]; -1.11 (inactive) in [14].

On to `O=C(NCc1ccc(F)cc1)[C@H]1C[C@H]2C(=O)NCC(=O)N2[C@H]1c1ccc(O)cc1`, for which the composite z-score in assay [1] is 1.55; in [5], 1.22; in [7], 0.372; in assay [8] it was 1.35; in assay [9] it was 0.0831; in assay [10], -0.334. In addition, the composite z-score in assay [11] was 1.01; in assay [12] it was 0.207; in assay [13], 0.112; in [15], 1.37; in assay [16], -0.88; in assay [17] it was 0.297. Besides, the composite z-score in assay [18] was 0.138; in [19], 0.787; in assay [20], 0.43. The z-score in [2] is 1.29 (inactive); in [3], 1.01 (inactive); in assay [4] it was 1.56 (inactive); in assay [6] it was 0.816 (inactive); in assay [14] it was -0.12 (inactive).

Consider `COC(=O)[C@@H]1N=C(c2ccc(OCCCO)cc2)O[C@@H]1C`, for which the composite z-score in [1] is 1.28; in assay [5], -0.0276; in assay [7], 0.0539; in [8], 0.0641; in [9] it was 0.0599; in assay [10] it was -0.0465. In addition, the composite z-score is -0.0756 in assay [11]; 0.017 in assay [12]; 0.795 in assay [13]; 0.965 in [15]; 0.16 in assay [16]; -0.55 in [17]. Moreover, the composite z-score in assay [18] was -0.0372; in assay [19] it was 0.0375; in assay [20], -0.004. For the same compound, the z-score in assay [2] is 0.464 (inactive); in [3], -0.0679 (inactive); in assay [4], -0.184 (inactive); in assay [6], 0.98 (inactive); in [14], 0.04 (inactive).

Take `COCCCNC(=O)[C@@]1(Sc2ccc(C)cc2)CC(=O)N(C2Cc3ccccc3C2)[C@@H]1c1ccc(CO)cc1`: the composite z-score was 0.585 in [1]; 3.11 in assay [5]; -0.236 in assay [7]; -1.72 in assay [8]; -0.314 in [9]; -0.254 in [10]. Besides, the composite z-score in [11] was 1.06; in assay [12], 0.106; in assay [13], 0.899; in assay [15], -1.39; in assay [16], -0.429; in assay [17] it was -0.787. The composite z-score in assay [18] is -1.42; in [19], -1.76; in assay [20], -0.115. In addition, the z-score in [2] was 0.0853 (inactive); in assay [3] it was -1 (inactive); in [4], -0.798 (inactive); in assay [6], -1.27 (inactive); in assay [14], -0.866 (inactive).

With `CC(C)[Si]1(C(C)C)OCc2cc(C3CC3)nc(-c3ccc(Oc4ccccc4)cc3)c21`, the composite z-score in [1] is -0.834; in assay [5], -0.229; in [7], -0.13; in assay [8], -0.27; in assay [9], -0.488; in assay [10], -0.062. The composite z-score in assay [11] was -0.777; in [12] it was 0.15; in assay [13] it was 0.056; in assay [15] it was -0.382; in assay [16], -0.964; in assay [17], -0.233. Also, the composite z-score in assay [18] was -0.816; in [19] it was -0.604; in [20], 0.228. The z-score is 1.95 (inactive) in assay [2]; 1.12 (inactive) in assay [3]; 2.1 (inactive) in [4]; -0.26 (inactive) in [6]; -0.654 (inactive) in assay [14].

The values are drawn from PubChem BioAssay.
